From ChEMBL document CHEMBL4513216, “Probing the Open Global Health Chemical Diversity Library for Multistage-Active Starting Points for Next-Generation Antimalarials” (ACS Infect Dis, 2020)
The whole screen tested about 68,000 compounds, of which about 2,700 (4%) showed an effect of 50% or more. Many of the other results were omitted from the sample, so strong results are more common in it than they were.

These compounds were tested on Plasmodium berghei (assay: Screen against P. berghei liver stage (PbLuc), transformed with Luciferase, at 2uM). Conditions: tested at 2 uM.
Type: functional, HepG2
In the case of O=C(CSc1ccc(F)cc1F)NS(=O)(=O)c1ccc2c(c1)OCCO2, the INHIBITION is reported as 27.47%. Work on CCS(=O)(=O)c1ncc(CN(C)Cc2ccccc2Cl)n1CCOC yielded an INHIBITION of -5.13%. Compound C1CN(CC2CC2)C(COCC2CC2)c2nnn(CC3CC3)c21 (stereo not drawn) has an INHIBITION of 61.44%. For COc1nccnc1N1CCCC2(C1)C(=O)N(C)c1ccccc12 (stereo not drawn), the INHIBITION was -8.8%. CCc1c(C(=O)N2CCN(C)[C@@H]3CS(=O)(=O)C[C@@H]32)[nH]c2ccccc12 gave an INHIBITION of 65.3%. For CC(=O)N1CCN(Cc2nccs2)CC2(CC(=O)N(C)C2)C1 (stereo not drawn), the INHIBITION was 26.01%. With O=C1CC(c2ccccc2F)c2c(n3ccsc3nc2=O)N1 (stereo not drawn) the INHIBITION was 25.47%. Cc1nc(NCc2ccccn2)c2c(n1)c(C)nn2C was tested, and the INHIBITION was -40.15%. Compound CN1CCCC1CCNC(=O)c1ccccc1-n1cnc(CN)c1 (stereo not drawn) has an INHIBITION of 22.95%. CC(C)NC(=O)c1nnn(-c2cccc(C(F)(F)F)c2)c1N was tested, and the INHIBITION was 50.54%. Work on CC(CNC(=O)c1ccc(Cl)cc1F)N1CCCC1 (stereo not drawn) yielded an INHIBITION of 9.57%. Cc1ncsc1CCC(=O)NC1CCN(c2ccc(Cl)nn2)CC1 was tested, and the INHIBITION was 2.04%. For CC(C)N(C(=O)CCc1cccc(F)c1)C1CCOCC1, the INHIBITION was -7.16%. O=C(CC1CC1)N[C@@H]1CN(C(=O)c2cccs2)C[C@@H]2CCCO[C@@H]21 was tested, and the INHIBITION was 45.36%. In the case of CC(C)COC[C@@H]1CC[C@H]2[C@H](CCN2C(=O)c2ccncc2F)O1, the INHIBITION is reported as 31.08%. Work on Cc1cnc(CN2CCCC(c3cc(C)[nH]n3)C2)cn1 (stereo not drawn) yielded an INHIBITION of 43%. For O=c1c(Cc2ccccc2)c(O)ccn1CCc1ccccc1, the INHIBITION was 44.59%. Work on O=C(c1n[nH]c2c1CN(C1CCOCC1)CC2)N1CCCC1 yielded an INHIBITION of 30.95%. For CC(=O)N1CCO[C@@H]2CN(S(=O)(=O)c3cccnc3)C[C@@H]2C1, the INHIBITION was -37.03%. Cc1nc(CNC(=O)NC2CCCN(c3ncccn3)C2)cs1 (stereo not drawn) showed an INHIBITION of 30.96%. Compound O=c1c2sccc2nc2n1CCN(Cc1ccccc1C(F)(F)F)CC2 has an INHIBITION of 26.56%. CN(C)Cc1nnc2n1CCN(Cc1ccccn1)CC2 was tested, and the INHIBITION was -16.67%. For COc1cccc(-n2c(C)cc(C(=O)NCCCC(N)=O)c2C)c1, the INHIBITION was 30.29%. With CSC1(CNC(=O)NC(C)Cc2cccc(F)c2)CCOCC1 (stereo not drawn) the INHIBITION was 16.49%. COc1ccc(CNC(=O)NCCc2csc(C)n2)cn1 gave an INHIBITION of -33.61%. For CCC(C)(C)NC(=O)CN1C=Nc2ccccc2S1(=O)=O, the INHIBITION was 51.94%. With Cc1ncsc1CCC(=O)NC1CCN(Cc2cccs2)CC1 the INHIBITION was 26.93%. O=S(=O)(NCCn1ccc(-c2cccs2)n1)C1CC1 gave an INHIBITION of -49.59%. CN1C[C@@H](F)[C@@H](OCc2nc3ccc(C#N)cc3[nH]2)C1 was tested, and the INHIBITION was 52.91%. Fc1ccc(OCCCNC2=NCCN2)cc1 showed an INHIBITION of 6.36%. For Cc1nc(-c2ccccc2)sc1CNC1CCc2ncnn2C1 (stereo not drawn), the INHIBITION was -21.39%. Compound CN1CCCC(CCC(=O)NCCCn2ncc3ccccc32)C1 (stereo not drawn) has an INHIBITION of 46.95%. For CCN(Cc1ccc2c(c1)OCO2)C(=O)c1ccc(C)[nH]c1=O, the INHIBITION was 0.26%. CC1(C)[C@@H]2CC=C(CN3CCCn4nc(C(=O)NCCO)cc4C3)[C@H]1C2 gave an INHIBITION of 53.17%. With CC(C)(C)c1nnc(CSc2ccccn2)o1 the INHIBITION was 58.9%. CC(=O)N1CCCC1c1nccnc1Nc1ncccn1 (stereo not drawn) showed an INHIBITION of 13.33%. COc1c(CNCc2ccc(N3CCCC3)nc2)c(C(C)C)nn1C gave an INHIBITION of 20.57%. For CNC(=O)[C@H]1C[C@H]2CN(Cc3cccc(C)c3)C[C@@H]1O2, the INHIBITION was 14.09%. CCC1=N[C@@]2(CC[C@@H]3CN(Cc4ccc(F)cc4)C[C@@H]32)C(=O)N1C gave an INHIBITION of -22.23%. With COCC(NC(=O)c1ccc[nH]1)c1cccc(C(F)(F)F)c1 (stereo not drawn) the INHIBITION was 11.28%. CNS(=O)(=O)c1cnccc1N1CCN(C(C)C)CC1 was tested, and the INHIBITION was 15.75%. Cc1c[nH]nc1C1CCN(C(=O)C2CCCC2)C1 (stereo not drawn) gave an INHIBITION of 41.21%. Fc1cnc(N2CCCC3(CCN(Cc4cccs4)C3)C2)nc1 (stereo not drawn) was tested, and the INHIBITION was 31.25%. In the case of CCc1nnc2n1CCN(C(=O)c1ccc3[nH]cnc3c1)C2, the INHIBITION is reported as -17.45%. For COc1ccc(CN2CCN(CC3CC3)[C@@H]3CS(=O)(=O)C[C@@H]32)cc1O, the INHIBITION was 7.93%. O=C(NCC1CC1)c1ccc(NC(=O)c2ccco2)cc1 gave an INHIBITION of 24.44%. In the case of CC(C)Cc1cc(NC(=O)c2ccncc2)n(C)n1, the INHIBITION is reported as 25.46%. With O=S(=O)(NCCCn1cncn1)c1ccc2c(c1)OCCO2 the INHIBITION was 65.71%. COc1ccc(NCCC(=O)NCc2cccnc2N(C)C)cc1 showed an INHIBITION of 35.54%. Compound CC1CN(C)c2ccccc2N(C(=O)c2ccc(=O)n(C)c2)C1 (stereo not drawn) has an INHIBITION of 15.47%. With O=C(c1cccc(-n2cccn2)c1)N1CCOC(CCO)C1 (stereo not drawn) the INHIBITION was 62.51%. For CC(C)=CCS(=O)(=O)Cc1ccn(-c2cccc(F)c2)n1, the INHIBITION was 58.14%. In the case of O=C([C@H]1C[C@H]2OCC[C@H]2N(CCc2ccccc2)C1)N1CCCCO1, the INHIBITION is reported as -10.8%.
